What all share (test): NCI-60 one-dose screen, 48 h (100 = growth as untreated, 0 = no growth, -100 = all killed)
Holding throughout (details): 10 µM unless noted

Assay [1] concerns NCI-H23 lung.
For assay [2], the system named is NCI-H226 lung.
The test system of assay [3] is NCI-H322M lung.
Assay [4] deals with HOP-62 NSCLC.
Assay [5] deals with NCI-H460 lung.
Assay [6] concerns HOP-92 NSCLC.
Assay [7] deals with NCI-H522 lung.
The test system of assay [8] is A549/ATCC NSCLC.
Assay [9] has as its system 786-0 renal.
The test system of assay [10] is COLO 205 colon.

This is part of a sample that, as a whole, favours compounds with a hit. Of some 83,000 tested, about 20% had one in any assay.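 In brief: 96-well plates, 48 h treatment, single concentration, percent growth endpoint.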 Values without a mark were called inactive. Calls of active or inactive are those of the source. How the source made its calls: active means growth percent below 10; inactive means the rest.

Turning to `Nc1n[nH]c2ccc([C@@H]3Nc4cc5c(cc4[C@H]4C6CCC(C6)[C@@H]34)C(=O)NC5)cc12` (stereo not given in full), the growth in [1] was 28.3%; in assay [2], 4.99% (active); in assay [3], 42.1%; in [4] it was 39.4%; in assay [5], 1.7% (active); in assay [6], 75.3%. In addition, the growth in assay [7] was 16.9%; in assay [8], 26.4%; in assay [9], 17.3%; in assay [10], -40.1% (active).

Consider `CC[C@H]1OC(=O)[C@H](C)[C@@H](O[C@H]2C[C@@](C)(OC)[C@@H](O)[C@H](C)O2)[C@H](C)[C@@H](O[C@@H]2O[C@H](C)C[C@H](N(C)C)[C@H]2O)[C@](C)(O)C[C@H](C)CN(C)[C@H](C)[C@@H](O)[C@]1(C)O`, for which the growth was 93.7% in assay [1]; 103% in assay [2]; 104% in [3]; 97.7% in assay [4]; 102% in assay [5]; 67.5% in assay [6]. Moreover, the growth in [7] was 104%; in assay [8], 104%; in [9], 91.7%; in assay [10], 45.6%.

As for `N#C/C(=C\c1ccc(-c2cc(C(F)(F)F)ccc2Cl)o1)c1nc(-c2ccco2)cs1`, the growth in assay [1] was 93.7%; in assay [2] it was 96.2%; in assay [3], 103%; in assay [4] it was 96.1%; in assay [5], 102%; in [6], 101%. For the same compound, the growth in assay [7] is 85.3%; in [8], 108%; in assay [9], 104%; in [10], 119%.

Turning to `O=[N+]([O-])c1cnc(N2CCN(CC3CC3)CC2)nc1N1CCN(CC2CC2)CC1`, the growth was 95.4% in assay [1]; 81.3% in assay [2]; 88.8% in [3]; 108% in [4]; 102% in assay [5]; 74% in assay [6]. Moreover, the growth in [7] is 93.9%; in [8], 104%; in [9] it was 94.8%; in [10] it was 97.1%.

On to `N#Cc1c(N)n(CCNC(=O)c2ccccc2)c2nc3ccccc3nc12`, for which the growth in assay [1] was 103%; in assay [2] it was 97.2%; in assay [3], 121%; in assay [4], 111%; in [5] it was 117%; in [6] it was -17.4% (active). The growth in assay [7] was 84.2%; in [8], 105%; in assay [9], 92%; in assay [10], 115%.

`COc1ccc2cc(-c3nn(-c4ccc(C(=O)O)cc4)cc3CO)ccc2c1`: the growth in [1] was 97.9%; in [2], 99.7%; in assay [3], 97%; in [4] it was 104%; in assay [5] it was 99.1%; in [6], 102%. Moreover, the growth in assay [7] is 82.6%; in assay [8] it was 102%; in assay [9], 99.6%; in [10], 114%.

Consider `Cc1cc(NS(=O)(=O)c2ccc(-c3cnc(C4CC4)o3)cc2)ccc1Cl`, for which the growth was 24.3% in [1]; 58.4% in assay [2]; 44.7% in assay [3]; 34.1% in assay [4]; 7.65% (active) in [5]; 60.7% in assay [6]. Also, the growth is -11.7% (active) in assay [7], 15.3% in [8], 33.7% in assay [9] and -13.7% (active) in [10].

As to `Cc1ccc(NC(=O)/C=C/c2ccccc2)c(C(N)=O)c1`, the growth in [1] is 58.6%; in assay [2], 68.2%; in [3], 63.1%; in [4], 88.2%; in assay [5], 10.5%; in assay [6], 62.9%. For the same compound, the growth in assay [7] is -8.74% (active); in [8], 25.7%; in assay [9], 60.7%; in [10] it was -21.2% (active).

For the compound `O=C(CCl)Oc1ccc(-c2ccccc2)c(Br)c1`, the growth in [1] is 100%; in assay [2], 96.4%; in [3], 105%; in assay [4], 107%; in assay [5] it was 104%; in [6], 92%. In addition, the growth is 107% in assay [7], 106% in assay [8], 105% in assay [9] and 108% in assay [10].

For the compound `Cn1c(NCCc2ccc(O)c(O)c2)nc2c1c(=O)n(Cc1ccc(Cl)c(Cl)c1)c(=O)n2C`, the growth is 91.5% in assay [1]; 73.7% in assay [2]; 82.1% in assay [3]; 104% in assay [4]; 88.2% in assay [5]; 45.3% in assay [6]. Moreover, the growth in assay [7] is -28.7% (active); in assay [8], 80.3%; in assay [9], 83%; in [10], 57.4%.

In the case of `O=C1NC(=O)C(c2ccc(Cl)cc2Cl)N1` (stereo not given), the growth in assay [1] was 100%; in assay [2], 103%; in assay [3], 100%; in [4], 111%; in assay [5], 95.2%; in assay [6] it was 107%. For the same compound, the growth was 93.8% in assay [7], 101% in assay [8], 110% in assay [9] and 125% in assay [10].

Turning to `CNC(=O)c1cc(Oc2ccc(NC(=O)Nc3ccc(Cl)c(SC)c3)c(F)c2)ccn1`, the growth was 29.7% in assay [1]; 40.4% in assay [2]; 74.5% in assay [3]; 62.1% in [4]; 58.2% in assay [5]; 48.8% in assay [6]. For the same compound, the growth was 17.5% in [7], 39.9% in assay [8], 88.5% in assay [9] and 24.4% in assay [10].

Regarding `CN1CCN(c2nc(NCCCNc3ccnc4cc(Cl)ccc34)c3ccccc3n2)CC1`, the growth was 72.5% in assay [1]; 70% in assay [2]; 64.3% in assay [3]; 49% in assay [4]; 28.5% in assay [5]; 68.4% in [6]. Further, the growth was 20.2% in [7], 29.2% in [8], 74.6% in assay [9] and -6.18% (active) in [10].

As to `CC1=NN(c2nc(-c3ccc(Cl)cc3)c(C#N)c(N3CCOCC3)n2)C(=O)C1`, the growth in assay [1] was 80.7%; in assay [2], 89.8%; in assay [3], 101%; in [4], 87%; in assay [5] it was 99.1%; in assay [6], 6.28% (active). Moreover, the growth is 78.9% in [7], 101% in assay [8], 49.1% in assay [9] and 104% in assay [10].

For the origin of these results see PubChem BioAssay (NCI).
